Measured values published in the supplement of paper PMC11732987, “Enantioselective OTUD7B fragment discovery through chemoproteomics screening and high-throughput optimisation” (Communications Chemistry, 2025).

Target: T1, USP38 (UniProt Q8NB14)
T1 sequence (whole entry): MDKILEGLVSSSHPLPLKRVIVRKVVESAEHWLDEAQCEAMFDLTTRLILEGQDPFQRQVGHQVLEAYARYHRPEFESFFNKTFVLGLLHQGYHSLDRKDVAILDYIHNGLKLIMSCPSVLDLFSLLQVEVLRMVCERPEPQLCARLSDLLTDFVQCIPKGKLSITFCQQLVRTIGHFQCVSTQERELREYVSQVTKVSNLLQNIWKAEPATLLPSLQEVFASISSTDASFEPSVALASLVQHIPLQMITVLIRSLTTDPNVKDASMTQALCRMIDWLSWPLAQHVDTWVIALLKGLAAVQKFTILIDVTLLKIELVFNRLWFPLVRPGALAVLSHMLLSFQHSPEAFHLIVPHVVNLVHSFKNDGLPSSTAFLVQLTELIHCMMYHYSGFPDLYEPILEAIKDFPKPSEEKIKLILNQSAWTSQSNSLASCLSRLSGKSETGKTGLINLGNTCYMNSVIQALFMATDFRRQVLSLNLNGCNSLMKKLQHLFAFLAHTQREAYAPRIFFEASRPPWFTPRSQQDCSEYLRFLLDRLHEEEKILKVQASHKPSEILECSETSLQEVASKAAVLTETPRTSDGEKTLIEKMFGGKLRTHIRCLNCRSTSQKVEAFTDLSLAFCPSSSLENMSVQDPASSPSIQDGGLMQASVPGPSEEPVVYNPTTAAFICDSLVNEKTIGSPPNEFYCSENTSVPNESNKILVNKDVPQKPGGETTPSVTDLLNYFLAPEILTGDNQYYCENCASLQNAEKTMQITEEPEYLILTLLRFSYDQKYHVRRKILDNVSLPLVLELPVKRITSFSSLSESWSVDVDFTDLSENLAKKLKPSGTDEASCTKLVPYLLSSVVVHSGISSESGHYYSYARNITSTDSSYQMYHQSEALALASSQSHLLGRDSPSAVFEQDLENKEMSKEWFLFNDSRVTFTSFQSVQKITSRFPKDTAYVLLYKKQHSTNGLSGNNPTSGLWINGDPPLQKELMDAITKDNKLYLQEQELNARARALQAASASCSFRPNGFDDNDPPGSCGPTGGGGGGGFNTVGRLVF
Experiment: log2 ratio of Biotin-Ahx-Ub-VS probe labelling (compound/DMSO); higher = less target engagement, active = hit call of the paper (q ≤ 0.05, log2 ratio ≤ -1)
Details: treatment time: 3 h
Outline: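 Average ratios of compound to vehicle were obtained by unpaired t-test. Beforehand, 495 µg samples of HEK293T lysate in buffer with protease inhibitors were treated in triplicate with compound over a concentration series or vehicle for 3 h, then with 0.5 µM final Biotin-Ahx-Ub-VS for 1 h. Labelled deubiquitinases were NeutrAvidin-enriched, digested and quantified label-free by diaPASEF LC-MS/MS in Spectronaut, normalised to the global median. Values are log2 and cover proteins with at least two unique peptides.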

Measured: log2 ratio of Biotin-Ahx-Ub-VS probe labelling

O=C(CCl)N[C@@H]1CCCc2ccccc21
inactive: compound concentration: 0.78uM -0.208 | compound concentration: 1.56uM -0.105 | compound concentration: 3.13uM -0.116 | compound concentration: 6.25uM -0.253 | compound concentration: 12.5uM -0.127 | compound concentration: 25uM -0.107 | compound concentration: 50uM -0.0917 | compound concentration: 100uM -0.166 | compound concentration: 200uM -0.233
